# Compound activity (PubChem)
# Rows were chosen to be rich in hits. Some 19% of all compounds tested hit in one or more screens of this group.
# TDP1 inh: blocks human tyrosyl-DNA phosphodiesterase 1. Q9NUW8. recombinant TDP1, AlphaScreen DNA substrate cleavage. Potency, µM (titrated, usually from 130 µM), without a hit: top-dose activity change, negative = inhibition, usual class: inhibitors. hit rate 0.28% among 350,000. AID 485290; also: nearly all actives have a fitted effect of over 40% in size
#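 Steps: enzyme plus compound, 15 min RT; add biotin/phosphotyrosine-FITC oligonucleotide (15 nM final), react 5 min; add donor/acceptor beads (10 ug/ml final), 10 min; read AlphaScreen. Tdp1 at 1 nM final.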
# RORgamma inh: ROR gamma (mouse) transcription inhibition; P51450; Drosophila S2 Gal4-RORgamma UAS-luciferase reporter, 20 h; Potency, µM (highest dose often 53.6 µM), for the others: top-dose activity change, negative = inhibition, most hits filed as inhibitors; hit rate 5.4% among 310,000; also: nearly all actives have a fitted effect of over 60% in size
#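 Using a luciferase readout, inhibitors were identified by reduced reporter activity in Drosophila cells coexpressing a copper-inducible Gal4–ROR gamma fusion and UAS-driven Photinus luciferase, incubated 20 hr after 700 uM copper sulfate.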
# Gal4-VP16 FLuc: counter-screen for ROR gamma inhibitors: Gal4-VP16 reporter; Potency, µM (doses to about 53.6 µM), without a hit: at the top dose activity, negative = inhibition, most hits filed as inhibitors; hit rate 3.5% among 310,000; Drosophila S2 Gal4-VP16 UAS-luciferase, luminescence, 20 h;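 also: Gal4-VP16 expression switched on by copper sulfate through the metallothionein promoter; nearly all actives have a fitted effect of over 50% in size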
# TDP1 cell CPT: DT40-hTDP1 cell growth loss with CPT; AID 686979; Potency, µM (highest dose often 46.2 µM), inactives show top-dose activity change, negative = growth inhibition, usual class: inhibitors; hit rate 12% among 420,000; chicken DT40 Tdp1-/-;hTDP1 cells + 20 nM CPT, ATP luminescence, 48 h; also: nearly all actives have a fitted effect of over 55% in size
#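 Chicken DT40 Tdp1-/- cells complemented with human TDP1, 400 cells/well, exposed to compounds plus 20 nM camptothecin for at least 48 h at 37 C; viability read as ATP content by CellTiter-Glo luminescence.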
# DT40 TDP1 no CPT: qHTS for Inhibitors of human tyrosyl-DNA phosphodiesterase 1 (TDP1): qHTS in cells in absence of CPT; Potency, µM (top dose mostly 46.2 µM), for inactives: at the top dose activity change, negative = growth inhibition, actives largely listed as inhibitors; DT40 Tdp1-/- hTDP1 cells, no CPT, ATP luminescence, 48 h; hit rate 15% among 420,000; also: nearly all actives have a fitted effect of over 55% in size
#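 Readout: luminescence from CellTiter-Glo after 30 min in the dark at RT. Cells: DT40 Tdp1-/- with stable hTDP1, 400/well. Exposure: compounds alone, ≥48 hr, 37 °C.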
# The depositor's hits bear a star; ? = inconclusive; nt = no result given; [ ] = another dose, or the depositor's remark. Calls follow the shape of the dose curve; as a rule, active = well fitted curve in the direction sought with a large enough effect; inconclusive = small, poorly fitted or top-dose-only effect, or another doubt; inactive = no such curve, though single readings can be large; an effect the other way counts as inactive or inconclusive. % is scaled to controls: 0 for no effect and ±100 for the full control effect; potency is read from the fitted curve at half-maximal effect.
SMILES,TDP1 inh,RORgamma inh,Gal4-VP16 FLuc,TDP1 cell CPT,DT40 TDP1 no CPT
Cc1cccc(S(=O)(=O)Nc2cccc(-c3ccc(N4CCCCC4)nn3)c2)c1,3.0%,nt,nt,?,?
O=C(NCC1CCN(c2ccc(S(=O)(=O)N3CCOCC3)cc2)CC1)c1ccc(Cl)cc1,2.2%,-23.9%,?,14.6µM*,13µM*
COc1ccc2nc(NCCO)[nH]c2c1,5.8%,-9.2%,5.6%,-3.7%,-15.3%
CN(C)CCNc1ncnc2c1sc1nc(-c3ccccc3)c3c(c12)CCCC3,nt,?,2.82µM*,?,23.1µM*
O=C1[C@H](Cc2ccccc2)NCC=CC[C@H](c2ccco2)N1Cc1ccccc1,nt,nt,nt,20.6µM*,?
Oc1ccccc1NCC(O)Cn1ccc2ccccc21 (stereo not drawn),2.0%,9.1%,0.5%,16.4µM*,20.6µM*
Cc1ccc(C)c(C2C(C#N)=C(N)Oc3cc(C)oc(=O)c32)c1 (stereo not drawn),7.9%,15.2%,0.1%,0.0%,-3.1%
[O-]/C(=C(\C(=S)Nc1ccc(SC(F)F)cc1)[n+]1ccccc1)c1ccc(Cl)cc1Cl,8.1%,-30.7%,2.5%,10.3µM*,10.3µM*
Cc1cc(C)nc(N/N=C/c2ccccc2OCC(=O)O)n1,nt,-24.3%,-6.4%,-2.1%,23.2%
CC(C)(C)C(=O)N(CCN(C(=O)C(C)(C)C)c1ccccc1)c1ccccc1,6.7%,-6.6%,17.3%,?,?
CC(=O)C(Sc1nc(NC(C)(C)C)nc(N(C)C)n1)C(C)=O,-4.2%,6.31µM*,14.1µM*,-20.7%,?
COc1cc(C(=O)OC(C)CN2CCN(C)CC2)cc(OC)c1OC (stereo not drawn),3.2%,0.3%,6.8%,-9.8%,-0.5%
O=C(OCCCN1CCOCC1)c1ccc(O)c(O)c1,-1.2%,-5.4%,-0.1%,3.7%,-1.1%
CC(C)OCCCn1c(SCc2cccc(Br)c2)nc2c(sc3ccccc32)c1=O,-5.4%,nt,nt,13.1%,-1.7%
CCn1c(SCc2cccnc2)nnc1-c1c[nH]c2ccccc12,0.0%,39.6%,3.5%,14.6µM*,?
CCCNC(=O)N[C@H]1CC[C@@H](CCn2cc(-c3cccc(F)c3)nn2)O[C@@H]1CO,nt,nt,nt,-8.4%,-3.6%
